This is an account of results in PubChem BioAssay (Tox21).

Records with an inconclusive call do not appear. Unmarked numbers belong to inactive results. The source made the active and inactive calls. Calls follow the shape of the dose curve; as a rule, active = well fitted cell-killing curve with a large enough effect in the repeat runs; inconclusive = weak or mixed curves, or effect the other way; inactive = flat fitted curve, though single readings scatter.
% is scaled to controls: 0 for no effect and ±100 for the full control effect; potency is read from the fitted curve at half-maximal effect.

The test is described as follows: qHTS RealTime-Glo MT Cell Viability Assay in HEK293 cells - 8 hour (AID 1224887). Also: nearly all actives have a fitted effect of over 50% in size. As to activity change, negative = cytotoxicity: top concentration of the series differs between compounds. The following applies: RealTime-Glo luminescence; series mostly up to 76.8 µM; activity change, negative = cytotoxicity: at the top concentration. From the text: U.S. Tox21 Program National Center for Advancing Translational Sciences [NCATS] NIH Chemical Genomics Center [NCGC] U.S. Environmental Protection Agency [EPA] National Institutes of Environmental Health Sciences [NIEHS] National Toxicology Program [NTP] U.S. Food and Drug Administration [FDA] Tox21 Assay Overview: Measure of cell viability is critical in the cell-base assay. Analysis of cell viability is necessary for the characterization of cell responses to cytotoxic drugs and environmental stress. A RealTime-Glo MT Cell Viability Assay to monitor cell viability in real time of continues cell culture during 40 hours of compound treatment was used to screen Tox21 10K library compounds in Hek293 cells. The RealTime-Glo MT Cell Viability Assay is a nonlytic, homogeneous, bioluminescent method to measure cell viability in real time using a simple, plate-based method. The assay involves adding NanoLuc luciferase and a cell-permeant prosubstrate to cells in culture. Viable cells reduce the proprietary prosubstrate to generate a substrate for NanoLuc luciferase. This substrate diffuses from cells into the surrounding culture medium, where it is rapidly used by the NanoLuc Enzyme to produce a luminescent signal. The signal correlates with the number of viable cells, making the assay well suited for cytotoxicity studies.
Tox21 Assay Protocol Summary: The mixture of Hek293 cell suspension and reagents were dispensed at 600cells/6 ul/well in 1536-well tissue culture treated black solid bottom plates using a Multidrop dispenser. After the assay plates were incubated at a 37 C/5% CO2 incubator for 5 hours, 23 nL of compounds dissolved in DMSO, positive and negative controls was transferred to the assay plate by a pintool work station. The plates were incubated at 37 C for 40 hours. The luminescence intensity were measured at 0h, 8h, 16h, 24h, 32h and 40h time points using ViewLux plate reader during compound treatment.
For the compound `Nc1ccc2c3c(cccc13)-c1ccccc1-2`, the Potency is 19.7 µM (active).

Regarding `c1ccc(CSCc2ccccc2)cc1`, the “activity change, negative = cytotoxicity” value is -11.7%.

On to `OCCN1CCN(CC/C=C2/c3ccccc3Sc3ccc(C(F)(F)F)cc32)CC1`, for which the Potency is 21.3 µM (active).

Turning to `Cc1cc2c(cc1C(F)(F)F)N(C(=O)Nc1ccc(Oc3cccnc3C)nc1)CC2`, the “activity change, negative = cytotoxicity” value was -28.4%.

As to `CC(C)CCCCCCCCCCCCCCC(=O)O`, the “activity change, negative = cytotoxicity” value is 13.5%.

Turning to `CCN(CC)CCCC(C)Nc1c2ccc(Cl)cc2nc2ccc(OC)cc12` (stereo not given), the Potency is 5.35 µM (active).

For the compound `Cc1cc(N)c(S(=O)(=O)O)cc1Cl`, the “activity change, negative = cytotoxicity” value was 3.67%.

`Fc1ccc([C@@H]2CCNC[C@H]2COc2ccc3c(c2)OCO3)cc1`: the “activity change, negative = cytotoxicity” value was -1.98% [at 35.3 µM].

As for `CCCCCCCCCCCCc1ccc(O)cc1`, the Potency is 43.6 µM (active).

As to `COC(=O)C1=C(C)NC(C)=C(C(=O)OCC(C)C)C1c1ccccc1[N+](=O)[O-]` (stereo not given), the Potency is 21.9 µM (active).

Regarding `O=[N+]([O-])c1cc(Cl)c(Cl)c(Cl)c1Cl`, the “activity change, negative = cytotoxicity” value was -19.7%.

Regarding `CCCCCCCC/C=C/CCCCCCCC1=NCCN1CCO`, the Potency is 43.6 µM (active).

`Clc1ccc2nsnc2c1NC1=NCCN1`: the “activity change, negative = cytotoxicity” value was 3.71% [at 35.3 µM].

Consider `CN(C)c1ccc(C2(c3ccc(N(C)C)cc3)OC(=O)c3cc(N(C)C)ccc32)cc1`, for which the “activity change, negative = cytotoxicity” value was -3.49%.

As for `C[n+]1cc2c3c(ccc2c2ccc4cc5c(cc4c21)OCO5)OCO3`, the Potency was 0.465 µM (active).

As to `CCCCCCCC(=O)[O-].CCCCCCCC(=O)[O-].[Zn+2]`, the “activity change, negative = cytotoxicity” value was 2.61% [at 35.3 µM].

As for `CC/C(=C(\c1ccc(O)cc1)c1ccc(OCCN(C)C)cc1)c1ccccc1`, the Potency was 27.6 µM (active).

`O=C(O)c1cc(O)c2c(c1)C(=O)c1cccc(O)c1C2=O`: the “activity change, negative = cytotoxicity” value is -4.69%.

For the compound `COc1cc(-c2nc(NC(=O)c3cc4cc(C)cc(C)c4n3CC(=O)O)sc2CCC2CCCCC2)c(OC)cc1Cl`, the “activity change, negative = cytotoxicity” value is -29.6%.

Regarding `OCCCCCCCCCCCCBr`, the “activity change, negative = cytotoxicity” value was -19.6%.

Consider `CC(C)=CCOc1ccc(/C=C/C(=O)c2ccc(OCC=C(C)C)cc2OCC(=O)O)cc1`, for which the “activity change, negative = cytotoxicity” value is 3.52% [at 35.3 µM].

Consider `CCN(CCC#N)c1ccc(N=Nc2c(Cl)cc([N+](=O)[O-])cc2Cl)cc1`, for which the “activity change, negative = cytotoxicity” value is -13%.

Turning to `CCCCCCCC[P+](CCCCCCCC)(CCCCCCCC)CCCCCCCC`, the Potency was 6.13 µM (active).

On to `C[C@@H](NCCCc1cccc(C(F)(F)F)c1)c1cccc2ccccc12`, for which the Potency is 23.9 µM (active).

For `CCN(C(=O)c1cc(C)cc(OC[C@H](C)Nc2ccncc2)c1)C(C)C`, the “activity change, negative = cytotoxicity” value was 0.894% [at 35.3 µM].

Consider `CCCCN1C(=O)[C@@H]([C@H](O)C2CCCCC2)NC(=O)C12CCN(Cc1ccc(Oc3ccc(C(=O)O)cc3)cc1)CC2`, for which the “activity change, negative = cytotoxicity” value was 0.463%.

Take `CCOc1nc2cccc(C(=O)OC(C)OC(=O)OC3CCCCC3)c2n1Cc1ccc(-c2ccccc2-c2nn[nH]n2)cc1` (stereo not given): the Potency was 8.7 µM (active).

Turning to `CC(=O)N1CCN(c2ccc(OC[C@H]3CO[C@](Cn4ccnc4)(c4ccc(Cl)cc4Cl)O3)cc2)CC1`, the Potency is 24.5 µM (active).

Regarding `Cc1cc(CCN2CCN(c3nsc4ccccc34)CC2)cc2c1NC(=O)CC2(C)C`, the Potency is 21.9 µM (active).

Turning to `Cc1cc(=O)oc2cc(N(C)C)ccc12`, the “activity change, negative = cytotoxicity” value was -23.6%.

`O=C(Oc1cccc2cccnc12)c1ccccc1`: the “activity change, negative = cytotoxicity” value is 0.118% [at 35.3 µM].

Consider `CCCCc1oc2ccc(NS(C)(=O)=O)cc2c1C(=O)c1ccc(OCCCN(CCCC)CCCC)cc1`, for which the Potency was 19 µM (active).

For `[Cl][Bi]([Cl])([c]1ccccc1)([c]1ccccc1)[c]1ccccc1`, the Potency is 21.7 µM (active).

In the case of `Cc1cc(O)c(Cl)c(C)c1Cl`, the “activity change, negative = cytotoxicity” value was -25.9%.

On to `O=S1(=O)CC(Cl)(Cl)C(Cl)(Cl)C1`, for which the Potency is 12.3 µM (active).

Take `c1cc(C(c2ccc(OCC3CO3)cc2)c2ccc(OCC3CO3)cc2)ccc1OCC1CO1` (stereo not given): the “activity change, negative = cytotoxicity” value was -14.8%.

Take `COc1ccc(CN2CCN(C(c3ccc(F)cc3)c3ccc(F)cc3)CC2)c(OC)c1OC`: the Potency is 19 µM (active).

Consider `CC(C)(C)CC(C)(C)c1ccc(O)c(Cc2ccc(Cl)cc2Cl)c1`, for which the Potency is 23.9 µM (active).

As to `CC(C)(C)NC(=O)[C@@H]1C[C@@H]2CCCC[C@@H]2CN1C[C@@H](O)[C@H](Cc1ccccc1)NC(=O)[C@H](CC(N)=O)NC(=O)c1ccc2ccccc2n1`, the Potency was 19.7 µM (active).

With `C/C=C1/C(=O)C[C@H]2[C@@H]3CCC4=CC(=O)CC[C@]4(C)[C@H]3CC[C@]12C`, the Potency is 24.5 µM (active).
